# From publication PMC7862700, “An all-to-all approach to the identification of sequence-specific readers for epigenetic DNA modifications on cytosine”
# Key:
# Experiment in all cases: DAPPL (digital affinity profiling via proximity ligation, sequencing); 10 mM Tris-HCl pH 7.5, 50 mM NaCl, 1 mM DTT, 4% glycerol, room temperature, 30 min; GST-TFs on glutathione beads, 16-mer random dsDNA library, 0.1% formaldehyde crosslink after washing; high values mean tight binding
# Details in all cases: protein: recombinant; tags: N-terminal GST; dsDNA, one strand shown
# ELK1 = target: T1, ELK1 (Homo sapiens, UniProt P19419 1-428)
# T1 sequence: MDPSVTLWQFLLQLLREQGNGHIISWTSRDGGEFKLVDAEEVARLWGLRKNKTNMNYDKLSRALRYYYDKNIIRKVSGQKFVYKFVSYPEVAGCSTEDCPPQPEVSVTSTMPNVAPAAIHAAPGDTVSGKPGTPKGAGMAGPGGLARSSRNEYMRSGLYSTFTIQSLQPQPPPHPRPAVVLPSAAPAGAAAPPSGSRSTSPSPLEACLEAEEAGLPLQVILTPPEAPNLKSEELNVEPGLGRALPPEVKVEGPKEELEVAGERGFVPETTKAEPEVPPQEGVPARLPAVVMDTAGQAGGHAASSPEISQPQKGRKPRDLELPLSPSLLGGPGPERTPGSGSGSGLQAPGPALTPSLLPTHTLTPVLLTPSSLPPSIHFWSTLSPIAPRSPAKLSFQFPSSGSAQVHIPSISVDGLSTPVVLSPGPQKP
# Outline: (§1)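 A tag-only sample was pooled with DNA-barcoded human transcription factors that had been expressed in yeast as GST fusions and captured on glutathione beads. The pools were incubated for 30 min at room temperature with 200 nmole of a random double-stranded 16-mer DNA library in Tris/NaCl/DTT/glycerol buffer, then washed, crosslinked with 0.1% formaldehyde, proximity-ligated (BsaI/T4 ligase, 1 h, 37 °C), PCR-amplified and sequenced on an Illumina NextSeq500. Binding signal is each hexamer's read frequency for a factor divided by its frequency for the tag-only sample.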
# GABPA = target: T2, GABPA (Homo sapiens, UniProt Q06546 1-454)
# T2 sequence: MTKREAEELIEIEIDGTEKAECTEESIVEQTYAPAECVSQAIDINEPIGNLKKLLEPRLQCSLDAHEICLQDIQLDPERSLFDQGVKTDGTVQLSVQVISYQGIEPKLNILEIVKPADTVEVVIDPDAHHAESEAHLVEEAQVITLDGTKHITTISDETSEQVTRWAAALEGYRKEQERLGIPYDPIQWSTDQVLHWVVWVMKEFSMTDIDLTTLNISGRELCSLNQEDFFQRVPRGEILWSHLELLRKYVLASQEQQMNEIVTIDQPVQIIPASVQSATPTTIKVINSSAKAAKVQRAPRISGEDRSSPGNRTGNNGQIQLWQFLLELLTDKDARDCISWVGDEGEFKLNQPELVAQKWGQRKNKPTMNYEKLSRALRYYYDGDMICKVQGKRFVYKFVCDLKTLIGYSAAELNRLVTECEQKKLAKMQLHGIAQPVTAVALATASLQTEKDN
# Outline: as §1
# ELF1 = ELF1 (Homo sapiens, UniProt P32519 1-619)
# Outline: as §1
# EHF = target: T3, EHF (Homo sapiens, UniProt Q9NZC4 1-300)
# T3 sequence: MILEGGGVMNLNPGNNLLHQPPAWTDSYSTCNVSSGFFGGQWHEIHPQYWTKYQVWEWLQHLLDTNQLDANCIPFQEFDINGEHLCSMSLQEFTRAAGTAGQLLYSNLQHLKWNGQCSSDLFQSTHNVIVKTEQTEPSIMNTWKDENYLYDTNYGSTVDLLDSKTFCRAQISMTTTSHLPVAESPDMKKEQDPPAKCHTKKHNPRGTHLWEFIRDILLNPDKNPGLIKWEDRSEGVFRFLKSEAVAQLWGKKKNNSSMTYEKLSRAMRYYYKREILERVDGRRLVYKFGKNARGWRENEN
# Outline: as §1
# SPIB = SPIB (Homo sapiens, UniProt Q01892 1-262)
# Outline: as §1
# FEV = target: T4, FEV (Homo sapiens, UniProt Q99581 1-238)
# T4 sequence: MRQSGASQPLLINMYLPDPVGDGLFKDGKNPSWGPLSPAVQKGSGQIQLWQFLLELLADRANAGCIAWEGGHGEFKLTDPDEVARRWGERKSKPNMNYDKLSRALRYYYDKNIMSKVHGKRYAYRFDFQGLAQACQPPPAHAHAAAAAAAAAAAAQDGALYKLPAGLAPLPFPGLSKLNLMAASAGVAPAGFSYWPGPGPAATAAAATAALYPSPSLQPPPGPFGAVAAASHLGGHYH
# Outline: as §1
# ETV5 = ETV5 (Homo sapiens, UniProt P41161 1-510)
# Outline: as §1
# ELK4 = target: T5, ELK4 (Homo sapiens, UniProt P28324-2 1-405)
# T5 sequence: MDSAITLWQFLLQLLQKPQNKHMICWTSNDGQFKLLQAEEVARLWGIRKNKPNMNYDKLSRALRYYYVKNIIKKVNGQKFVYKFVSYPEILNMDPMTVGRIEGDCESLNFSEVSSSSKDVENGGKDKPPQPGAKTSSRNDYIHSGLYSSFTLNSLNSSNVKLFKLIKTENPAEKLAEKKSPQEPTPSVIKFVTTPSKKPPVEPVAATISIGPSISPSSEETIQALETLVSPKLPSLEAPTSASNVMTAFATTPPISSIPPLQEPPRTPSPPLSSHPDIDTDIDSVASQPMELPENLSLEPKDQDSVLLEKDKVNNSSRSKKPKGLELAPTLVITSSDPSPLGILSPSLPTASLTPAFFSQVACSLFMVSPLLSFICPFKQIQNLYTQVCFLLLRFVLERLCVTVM
# Outline: as §1
# ELF3 = target: T6, ELF3 (Homo sapiens, UniProt P78545 1-371)
# T6 sequence: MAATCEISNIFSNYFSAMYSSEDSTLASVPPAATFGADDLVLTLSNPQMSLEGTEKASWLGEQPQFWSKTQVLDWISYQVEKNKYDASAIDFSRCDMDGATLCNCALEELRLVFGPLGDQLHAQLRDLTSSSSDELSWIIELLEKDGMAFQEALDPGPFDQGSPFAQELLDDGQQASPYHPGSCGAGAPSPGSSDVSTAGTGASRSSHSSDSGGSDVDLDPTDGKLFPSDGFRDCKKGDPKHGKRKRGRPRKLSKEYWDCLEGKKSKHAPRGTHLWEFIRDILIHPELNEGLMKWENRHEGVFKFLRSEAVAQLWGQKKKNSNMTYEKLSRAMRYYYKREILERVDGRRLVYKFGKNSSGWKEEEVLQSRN
# Outline: as §1
# ETV1 = ETV1 (Homo sapiens, UniProt P50549 1-477)
# Outline: as §1
# SPDEF = target: T7, SPDEF (Homo sapiens, UniProt O95238 1-335)
# T7 sequence: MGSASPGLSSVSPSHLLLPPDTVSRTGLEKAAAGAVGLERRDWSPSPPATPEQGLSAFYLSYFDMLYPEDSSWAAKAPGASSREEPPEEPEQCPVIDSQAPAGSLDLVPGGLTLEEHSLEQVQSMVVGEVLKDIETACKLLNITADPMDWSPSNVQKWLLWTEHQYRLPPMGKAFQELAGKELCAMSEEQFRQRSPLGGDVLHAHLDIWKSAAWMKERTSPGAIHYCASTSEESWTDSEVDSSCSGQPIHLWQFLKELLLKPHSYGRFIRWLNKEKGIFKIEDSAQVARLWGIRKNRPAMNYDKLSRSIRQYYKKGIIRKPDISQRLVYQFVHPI
# Outline: as §1
# ETV7 = target: T8, ETV7 (Homo sapiens, UniProt Q9Y603 1-341)
# T8 sequence: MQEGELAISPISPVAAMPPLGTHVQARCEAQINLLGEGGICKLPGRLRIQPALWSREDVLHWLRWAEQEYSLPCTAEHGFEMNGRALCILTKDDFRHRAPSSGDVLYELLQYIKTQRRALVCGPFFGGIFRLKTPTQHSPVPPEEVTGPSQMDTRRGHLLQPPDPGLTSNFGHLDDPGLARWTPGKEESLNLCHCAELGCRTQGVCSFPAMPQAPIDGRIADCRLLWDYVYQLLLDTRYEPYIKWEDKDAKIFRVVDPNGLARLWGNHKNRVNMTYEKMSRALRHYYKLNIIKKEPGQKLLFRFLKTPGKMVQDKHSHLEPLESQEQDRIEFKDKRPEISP
# Outline: as §1
# ETV3 = target: T9, ETV3 (Homo sapiens, UniProt P41162-2 1-143)
# T9 sequence: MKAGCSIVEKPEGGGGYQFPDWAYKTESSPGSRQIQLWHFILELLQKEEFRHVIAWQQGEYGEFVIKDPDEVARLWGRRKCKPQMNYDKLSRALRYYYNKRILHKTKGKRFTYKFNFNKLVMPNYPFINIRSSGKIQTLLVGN
# Outline: as §1
# ETV6 = ETV6 (Homo sapiens, UniProt P41212 1-452)
# Outline: as §1
# Chain of SPIB (Q01892 whole entry): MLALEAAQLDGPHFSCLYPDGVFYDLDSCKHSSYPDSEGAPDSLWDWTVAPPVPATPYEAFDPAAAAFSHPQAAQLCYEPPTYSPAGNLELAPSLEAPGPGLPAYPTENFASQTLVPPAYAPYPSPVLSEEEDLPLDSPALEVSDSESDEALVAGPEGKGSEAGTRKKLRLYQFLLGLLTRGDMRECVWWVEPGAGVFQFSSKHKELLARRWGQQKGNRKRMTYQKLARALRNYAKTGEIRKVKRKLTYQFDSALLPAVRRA
# Chain of ETV6 (P41212 whole entry): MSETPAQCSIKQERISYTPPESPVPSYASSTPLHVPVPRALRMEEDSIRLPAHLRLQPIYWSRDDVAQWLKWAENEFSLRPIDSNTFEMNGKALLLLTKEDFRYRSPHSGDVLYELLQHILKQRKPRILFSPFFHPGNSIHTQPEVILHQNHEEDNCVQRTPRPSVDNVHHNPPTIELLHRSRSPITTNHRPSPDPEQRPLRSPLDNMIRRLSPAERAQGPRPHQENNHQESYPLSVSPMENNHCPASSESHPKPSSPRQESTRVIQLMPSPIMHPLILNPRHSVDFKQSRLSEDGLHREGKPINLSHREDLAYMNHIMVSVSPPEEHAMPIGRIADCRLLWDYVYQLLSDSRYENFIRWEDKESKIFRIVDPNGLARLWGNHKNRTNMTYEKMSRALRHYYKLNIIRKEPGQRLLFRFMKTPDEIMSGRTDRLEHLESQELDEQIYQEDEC
# Chain of ELF1 (P32519 whole entry): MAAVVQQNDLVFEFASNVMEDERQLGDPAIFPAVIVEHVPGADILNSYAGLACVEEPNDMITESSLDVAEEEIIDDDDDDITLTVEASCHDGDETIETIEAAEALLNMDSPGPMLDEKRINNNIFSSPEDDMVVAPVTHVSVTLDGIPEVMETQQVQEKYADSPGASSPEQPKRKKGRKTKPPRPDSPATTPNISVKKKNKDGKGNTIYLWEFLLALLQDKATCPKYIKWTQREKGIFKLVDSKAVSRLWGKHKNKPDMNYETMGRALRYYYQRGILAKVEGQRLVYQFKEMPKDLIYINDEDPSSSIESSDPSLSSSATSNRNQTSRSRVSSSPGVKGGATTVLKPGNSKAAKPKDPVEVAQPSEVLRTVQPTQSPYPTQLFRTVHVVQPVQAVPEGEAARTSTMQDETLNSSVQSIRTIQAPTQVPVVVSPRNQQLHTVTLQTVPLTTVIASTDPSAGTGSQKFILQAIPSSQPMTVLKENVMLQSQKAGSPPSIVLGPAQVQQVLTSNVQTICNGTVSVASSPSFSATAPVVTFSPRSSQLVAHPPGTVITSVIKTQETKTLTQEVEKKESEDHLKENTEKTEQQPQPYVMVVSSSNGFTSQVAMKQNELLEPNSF
# Chain of ETV1 (P50549 whole entry): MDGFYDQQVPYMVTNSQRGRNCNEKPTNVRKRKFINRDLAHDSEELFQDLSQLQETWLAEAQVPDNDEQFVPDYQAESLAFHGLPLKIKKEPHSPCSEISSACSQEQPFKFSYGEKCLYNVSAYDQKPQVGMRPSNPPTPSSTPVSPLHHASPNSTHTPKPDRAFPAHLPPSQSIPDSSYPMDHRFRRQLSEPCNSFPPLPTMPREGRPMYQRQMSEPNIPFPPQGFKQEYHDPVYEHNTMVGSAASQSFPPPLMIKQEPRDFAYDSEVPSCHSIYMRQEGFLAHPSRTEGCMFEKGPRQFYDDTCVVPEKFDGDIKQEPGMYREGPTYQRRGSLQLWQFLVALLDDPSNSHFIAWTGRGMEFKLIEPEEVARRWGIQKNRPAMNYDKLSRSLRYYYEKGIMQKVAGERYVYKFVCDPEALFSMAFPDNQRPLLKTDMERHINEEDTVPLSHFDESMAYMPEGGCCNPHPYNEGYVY
# Chain of ETV5 (P41161 whole entry): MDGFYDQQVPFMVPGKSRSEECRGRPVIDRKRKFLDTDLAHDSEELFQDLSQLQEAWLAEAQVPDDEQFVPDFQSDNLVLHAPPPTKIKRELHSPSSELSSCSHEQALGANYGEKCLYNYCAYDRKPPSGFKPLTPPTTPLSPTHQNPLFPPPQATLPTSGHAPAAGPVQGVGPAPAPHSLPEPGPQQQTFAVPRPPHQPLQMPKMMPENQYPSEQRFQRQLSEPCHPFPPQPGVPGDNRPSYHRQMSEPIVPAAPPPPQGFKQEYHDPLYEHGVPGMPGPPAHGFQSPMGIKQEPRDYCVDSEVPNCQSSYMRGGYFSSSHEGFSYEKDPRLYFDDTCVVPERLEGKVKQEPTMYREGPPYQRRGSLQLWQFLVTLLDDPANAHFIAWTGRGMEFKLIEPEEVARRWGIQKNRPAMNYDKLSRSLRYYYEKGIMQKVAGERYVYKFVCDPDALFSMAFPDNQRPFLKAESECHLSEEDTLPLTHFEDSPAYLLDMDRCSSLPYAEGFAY
sequence,measurement,setting,value
TCGTCC,binding signal,ELK1,"1.1 fold enrichment (6-mer frequency, TF over GST control)"
same,binding signal,GABPA,"1.05 fold enrichment (6-mer frequency, TF over GST control)"
same,binding signal,ELF1,"1.03 fold enrichment (6-mer frequency, TF over GST control)"
same,binding signal,EHF,"1 fold enrichment (6-mer frequency, TF over GST control)"
same,binding signal,SPIB,"1.06 fold enrichment (6-mer frequency, TF over GST control)"
same,binding signal,FEV,"1 fold enrichment (6-mer frequency, TF over GST control)"
same,binding signal,ETV5,"1.01 fold enrichment (6-mer frequency, TF over GST control)"
same,binding signal,ELK4,"1.15 fold enrichment (6-mer frequency, TF over GST control)"
same,binding signal,ELF3,"1.08 fold enrichment (6-mer frequency, TF over GST control)"
same,binding signal,ETV1,"1.06 fold enrichment (6-mer frequency, TF over GST control)"
same,binding signal,SPDEF,"1.08 fold enrichment (6-mer frequency, TF over GST control)"
same,binding signal,ETV7,"1.08 fold enrichment (6-mer frequency, TF over GST control)"
same,binding signal,ETV3,"1.04 fold enrichment (6-mer frequency, TF over GST control)"
same,binding signal,ETV6,"1.08 fold enrichment (6-mer frequency, TF over GST control)"
